The full list was thinned out, with hits kept by preference.
Tg IFNy HTS – inhibitors of Toxoplasma gondii growth with IFN-gamma; Toxoplasma gondii growth in IFN-gamma-treated host cells; hits give low values; activity change, negative = inhibition, % (test concentration not listed); 3.8% of 69,000 active; AID 1259416; in the data active = activity change below about -70%, passing the limit was not always enough;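 note: host cells are HeLa cells infected with Toxoplasma gondii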
A number is an active result; ! = not confirmed by another sample.

For Cc1oc(-c2ccccc2)nc1CN1C(=O)C(O)(c2ccccc2)c2ccccc21 (centres undefined) the results were Tg IFNy HTS inactive.
C=CCn1c(-c2c(-c3ccccc3)ncn2CCc2cnc[nH]2)nc2ccccc21 was read as Tg IFNy HTS inactive.
Screening Cc1ccccc1S(=O)(=O)N1C[C@@H]2COC[C@@]2(CN(C)C)C1 returned Tg IFNy HTS inactive.
`COc1ccc(-c2nc(CN3C(=O)C(O)(c4ccc(C)cc4)c4ccccc43)c(C)o2)cc1` (centres undefined) gave Tg IFNy HTS -123.5.
Screening Cc1nc(-c2ccccc2)sc1C(=O)N1CCCc2ccccc21 returned Tg IFNy HTS inactive.
CCOC(=O)c1nc(NCCc2c[nH]c3ccc(OC)cc23)c2c(-c3ccc(Cl)cc3)noc2n1 was read as Tg IFNy HTS inactive.
For Cc1cc2c(cc1C)NC(=O)c1ccccc1C(c1ccccc1)=N2 the results were Tg IFNy HTS inactive.
`CC1=Nc2ccc(-c3ccccc3)cc2C1(C)C` gave Tg IFNy HTS -98.9.
`O=C(Cn1c(=O)cc(-c2nc(C3CC3)no2)c2ccccc21)NCc1ccc(F)cc1` gave Tg IFNy HTS inactive.
For Cc1nc(-c2ccc(NC(=O)Cc3ccc(-n4nnnc4C)cc3)cc2)cs1 the results were Tg IFNy HTS inactive.
Cc1cc(-c2nc(-c3ccnn3S(=O)(=O)c3cccc(C(F)(F)F)c3)cs2)no1 was read as Tg IFNy HTS inactive.
N#Cc1ccc(-c2ccc([C@@H]3[C@@H]4CN(S(=O)(=O)Cc5ccccc5)C[C@H]3N4)cc2)cc1 was read as Tg IFNy HTS -71.
Screening COc1ccc(-c2nc3c(s2)CN(S(=O)(=O)c2ccc(Cl)cc2)CC3)cc1 returned Tg IFNy HTS inactive.
`O=C(C[C@@H]1CC[C@H]2[C@@H](COC[C@H](O)CN2Cc2ccc(C(F)(F)F)cc2)O1)N1CCc2ccccc2C1` gave Tg IFNy HTS inactive.
O=C(Cn1c(=O)cc(C(=O)N2CCOCC2)c2ccccc21)Nc1cccc(C(F)(F)F)c1 was read as Tg IFNy HTS inactive.
Screening COc1ccc(-c2nc(Nc3cc(C)cc(C)c3)c3ccccc3n2)cc1 returned Tg IFNy HTS inactive.
For O=C(Nc1ccc2c3c(cccc13)CC2)c1cccnc1Cl the results were Tg IFNy HTS inactive.
`COc1cc2c(cc1OC)CN(CC(=O)NC(C)c1cn(C)nc1C)CC2` (centres undefined) gave Tg IFNy HTS inactive.
`O=C(Nc1ccc2c3c(cccc13)CC2)c1nc(-n2cnnc2)n[nH]1` gave Tg IFNy HTS -80.4.
For Clc1cccc(N2CCN(Cc3nnn(Cc4ccco4)n3)CC2)c1 the results were Tg IFNy HTS inactive.
CCCN1C(=O)CCc2cc(NC(=O)Cc3ccc(Cl)cc3)ccc21 was read as Tg IFNy HTS inactive.
Screening CC(C)=CCc1c2c(c3occ(-c4ccc(O)cc4)c(=O)c3c1O)C=CC(C)(C)O2 returned Tg IFNy HTS -82.2.
Screening CCN(CC)S(=O)(=O)N1CCCn2nc(C(=O)OC)cc2C1 returned Tg IFNy HTS inactive.
Screening COc1ccc(N(C(=O)c2ccc(C)cc2)C2(C(=O)NCc3ccccc3)CCN(C(C)=O)CC2)cc1 returned Tg IFNy HTS inactive.
`CN(Cc1cnc(-c2ccccn2)nc1)Cc1cnn(-c2ccccc2)c1` gave Tg IFNy HTS inactive.
For CCOc1cccc(CNc2c(C(=O)OC)c(=O)[nH]c3c(Cl)cccc23)c1 the results were Tg IFNy HTS -81.8.
Screening Cc1c(CN(C)Cc2ccsc2)cnn1C returned Tg IFNy HTS inactive.
`COc1ccc(Cl)cc1C(=O)NCCc1sc(-c2ccc(F)cc2)nc1C` gave Tg IFNy HTS -102.3.
For Cc1nc2ccccn2c(=O)c1CCN1CCC(C(=O)c2ccc(F)cc2)CC1 the results were Tg IFNy HTS inactive.
Screening Cc1nc(-n2cnnc2)ccc1-c1ccc(C(N)=O)cc1 returned Tg IFNy HTS inactive.
Screening Cc1ccc(CNc2nc(-c3nnc(-c4ccccc4)o3)nc3ccccc23)o1 returned Tg IFNy HTS inactive.
`CCOc1cccc(C2c3[nH]c4ccccc4c3CCN2C(=O)c2cc(OC)c(OC)c(OC)c2)c1` (centres undefined) gave Tg IFNy HTS inactive.
`O=C(c1cccc(F)c1)N1CCc2c([nH]c3ccccc23)C1c1ccccc1` (centres undefined) gave Tg IFNy HTS inactive.
Screening O=C(CN1CCOC1=O)NCCc1cccc(F)c1 returned Tg IFNy HTS inactive.
For O=C(NCC(c1cccnc1)c1c[nH]c2ccccc12)Nc1ccc(Br)cc1F (centres undefined) the results were Tg IFNy HTS -116.
`CNCCn1c(=O)c2cc(OC)c(OC)cc2c2cnc3cc4c(cc3c21)OCO4` gave Tg IFNy HTS -80.
Screening COCC(=O)N1CCCN(Cc2ccc3c(C)cc(=O)oc3c2)CC1 returned Tg IFNy HTS inactive.
For Cc1ccc(-c2nc(Cn3nnc(C(=O)Nc4cc(C)cc(C)c4)c3C)c(C)o2)cc1 the results were Tg IFNy HTS inactive.
Screening O=C(C[C@@H]1CC[C@H]2[C@@H](COC[C@@H](O)CN2S(=O)(=O)c2cccc(F)c2)O1)NCc1ccncn1 returned Tg IFNy HTS inactive.
For Cc1ccc(Nc2nc(-c3nnc(-c4ccc(F)cc4)o3)nc3ccccc23)cc1 the results were Tg IFNy HTS inactive.
Screening Cc1oc(-c2cccc(Cl)c2)nc1CSc1nc2c(c(=O)[nH]1)CN(C(C)C)CC2 returned Tg IFNy HTS inactive.
For CCOC(=O)Nc1ccc2c(c1)N(C(=O)CN(C)C)c1ccccc1CC2 the results were Tg IFNy HTS inactive.
Screening C=CCN1CCCC12CCCN(C(=O)c1ccc(C)o1)C2 (centres undefined) returned Tg IFNy HTS inactive.
Screening CC(=O)NCc1csc(C2CCN(C(=O)COc3ccc(F)cc3)CC2)n1 returned Tg IFNy HTS inactive.
For CCN1CCN(C)C(=O)C12CCN(Cc1nccs1)CC2 the results were Tg IFNy HTS inactive.
`COc1ccc(OC)c(-c2cc(C(=O)NC(C)c3ccc4c(c3)CCC4)[nH]n2)c1` (centres undefined) gave Tg IFNy HTS inactive.
Screening O=C(c1cnc[nH]1)N1CCC2(CC(Oc3cccnc3)CO2)C1 (centres undefined) returned Tg IFNy HTS inactive.
CCCc1nc(C)cc(-c2ccc(OC)nc2)n1 was read as Tg IFNy HTS inactive.
O=C(Nc1cc(C(F)(F)F)cc(C(F)(F)F)c1)c1cc(Cl)ccc1O was read as Tg IFNy HTS -80.
For COc1ccc(S(=O)(=O)N2CCc3nc(-c4ccccc4)sc3C2)cc1 the results were Tg IFNy HTS inactive.
Cc1cc(C)n(-c2ccc(C(=O)Nc3nc(-c4cc(C)sc4C)cs3)cc2)n1 was read as Tg IFNy HTS inactive.
For COc1ccc(-c2nc(CN3C(=O)C(O)(c4cccc(F)c4)c4ccccc43)c(C)o2)cc1 (centres undefined) the results were Tg IFNy HTS -74.
CCN(CC)S(=O)(=O)c1ccc2c(c1)cc(C(=O)NCC1CCN(Cc3ccc(C)cc3)C1)n2C (centres undefined) was read as Tg IFNy HTS -96.
Cc1nc(N)nc2c1CCCC2 was read as Tg IFNy HTS inactive.
For O=C1C2C3C=CC(O3)C2C(=O)N1OCc1c(F)cccc1Cl (centres undefined) the results were Tg IFNy HTS inactive.
`CCc1cnc(N2CCC3(CC(Nc4cccc(C#N)n4)CO3)C2)nc1` (centres undefined) gave Tg IFNy HTS inactive.
Cc1nn(C)c2sc(C(=O)NC3CCCCNC3=O)cc12 (centres undefined) was read as Tg IFNy HTS inactive.
For CC(C)CNC(=O)c1cc2c(s1)CCN2C(=O)C1CC1 the results were Tg IFNy HTS inactive.
Screening COc1ccc(CNC(=O)c2nnn(Cc3nc(-c4ccc(C)cc4)oc3C)c2C)c(OC)c1 returned Tg IFNy HTS -99.
CCOc1cccc(C2c3[nH]c4ccccc4c3CCN2C(=O)c2cccnc2)c1 (centres undefined) was read as Tg IFNy HTS inactive.
